# Source: PubChem
# LmPK inh – blocks Leishmania mexicana pyruvate kinase activity | Q27686 | purified LmPK, Kinase-Glo ATP luminescence, 1 h | 290,000 compounds, 0.37% hits | Potency, µM (titrated, usually from 57.5 µM), usual class: inhibitors
# Target sequence (Q27686 whole entry, looked up): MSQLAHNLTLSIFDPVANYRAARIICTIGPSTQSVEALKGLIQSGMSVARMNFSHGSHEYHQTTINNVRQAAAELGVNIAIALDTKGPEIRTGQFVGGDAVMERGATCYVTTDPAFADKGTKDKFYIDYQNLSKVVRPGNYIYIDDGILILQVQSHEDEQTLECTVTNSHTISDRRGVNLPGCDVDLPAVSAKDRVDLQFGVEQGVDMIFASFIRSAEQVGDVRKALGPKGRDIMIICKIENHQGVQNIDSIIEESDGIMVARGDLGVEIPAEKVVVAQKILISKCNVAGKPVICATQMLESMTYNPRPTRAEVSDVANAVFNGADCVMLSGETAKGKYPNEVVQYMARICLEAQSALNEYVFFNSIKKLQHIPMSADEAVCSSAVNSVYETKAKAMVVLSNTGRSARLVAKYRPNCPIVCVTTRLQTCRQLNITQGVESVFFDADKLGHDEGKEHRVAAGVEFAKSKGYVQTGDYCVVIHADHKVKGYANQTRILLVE
#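 Kinase-Glo luminescence read after 1 h RT reaction of 0.1 nM LmPK with 0.5 mM PEP and 0.1 mM ADP. Activity scaled between uninhibited and enzyme-free controls.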
# Giardia FBPA inh – inhibitors of Giardia lamblia fructose-1,6-bisphosphate aldolase. purified Giardia FBPA. Potency, µM (titrated, usually from 59.6 µM), hits mostly inhibitors. 290,000 compounds, 0.71% hits; note: nearly all actives have a fitted effect of over 55% in size
#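 40 nM FBPA preincubated 10 min at RT with compound (up to 57.5 uM final), then substrate plus GAPDH/TPI/NAD/arsenate coupling and diaphorase/resazurin added. Fluorescence read after 20 min at RT, 525/598 nm.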
# SARS PLP yeast – inhibitors of SARS-CoV papain-like protease in yeast | S. cerevisiae expressing SARS-CoV PLpro, growth rescue | Potency, µM (top dose mostly 32.9 µM), actives largely listed as activators | 330,000 compounds, 0.19% hits | AID 485353; calls by dose curve; note: nearly all actives have a fitted effect of over 55% in size
# TbPYK inhibitor – inhibitors of Trypanosoma brucei pyruvate kinase; 410,000 compounds, 0.12% hits; AID 624173; TbPYK enzyme, Kinase-Glo Plus ATP luminescence, 45 min; Potency, µM (top dose mostly 76.8 µM), most hits filed as inhibitors; note: nearly all actives have a fitted effect of over 50% in size
#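 Quantitative HTS: titrated library compounds versus trypanosomal pyruvate kinase in TEA buffer (pH 7.2) containing KCl, MgCl2, BSA and Tween-20. Reactions were initiated with ADP, 130 uM final. Kinase-Glo Plus luminescence was read after 45 min at RT.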
# RE007 growth inh – less growth of the S. pombe RE007 Vpr strain. S. pombe RE007 Vpr strain, BacTiter-Glo ATP luminescence, 24 h. Potency, µM (doses to about 92.2 µM), hits mostly inhibitors. 360,000 compounds, 0.21% hits; active = well fitted falling curve with a large enough effect; inconclusive = small, poorly fitted or top-dose-only effect; inactive = no such curve, though single readings can be large or run the other way; note: nearly all actives have a fitted effect of over 50% in size
#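 Fission yeast strain RE007, carrying one chromosomally integrated HIV-1 vpr copy, was seeded at OD 0.01 in PMG+AL medium with 23 nL pinned compound. After 24 h at 30 °C and 99% humidity, viability was read by BacTiter-Glo luminescence.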
# A number is an active result; - = inactive; ? = inconclusive; . = no result given; [ ] = another dose, or the depositor's remark. An excerpt weighted towards active compounds, which were near 1.1% of everything screened. Unless noted, calls come from the whole dose curve; as a rule, active = well fitted curve in the direction sought with a large enough effect; inconclusive = small, poorly fitted or top-dose-only effect, or another doubt; inactive = no such curve, though single readings can be large; an effect the other way counts as inactive or inconclusive.
SMILES,LmPK inh,Giardia FBPA inh,SARS PLP yeast,TbPYK inhibitor,RE007 growth inh
O=C(OCC(=O)c1cccs1)c1ccccc1,16µM,-,-,-,-
Nc1ccc2nc(-c3ccccc3)[nH]c2c1,14µM,-,-,-,-
C(=C\c1ccc2ccccc2n1)/c1ccccc1,12.6µM,?,-,-,?
CCCCCNc1nc2c(-c3ccccc3)nnn2c2ccccc12,.,.,.,-,.
COc1cc(OC)cc(-c2n[nH]c(=S)n2-c2ccc3c(c2)OCCO3)c1,-,-,-,2.51µM,-
C/C(CC(=O)Nc1ccccn1)=N\NC(=O)C(=O)Nc1cccc(C)c1,-,-,-,-,-
Cn1c(=O)[nH]c(=O)c2c1nc(SCC(=O)O)n2CCCc1ccccc1,-,-,-,-,-
O=C1C(Cl)=C(NCc2ccco2)C(=O)c2ccccc21,.,.,.,-,20µM
CC(=O)Oc1cc2cccc(OC(C)=O)c(=O)c2c(OC(C)=O)c1OC(C)=O,-,-,8.9µM,-,?
Cc1[nH]n(-c2ccccc2)c(=O)c1C(C[N+](=O)[O-])c1ccc(Br)cc1 (stereo unspecified),-,-,-,-,10µM
NCCNCCNCCN,-,-,-,-,-
COc1ccc(-n2sc3ccc(F)cc3c2=O)cc1,.,.,-,?,10µM
NC(=S)N/N=C/c1ccc(-n2nncc2-c2ccc(Cl)cc2)cc1,-,.,10µM,-,-
CCc1ccc(C2CC(=O)Nc3c2c(=O)n(C)c2ncnn32)cc1 (stereo unspecified),.,.,.,-,.
O=c1[nH]c(CN2CCN(c3ccccc3)CC2)nc2scc(-c3ccccc3)c12,-,-,-,-,.
Cc1ccccc1NC(=O)c1cc2ccccn2n1,13µM,-,-,-,-
CSc1ccn(CCC(=O)O)c(=O)n1,-,-,10µM,-,-
Cc1ccccc1-c1cc2c(nn1)-c1ccccc1C2=O,5.01µM,?,-,-,-
Cc1cccc(/C(N)=N/OC(=O)c2ccoc2C)c1,-,-,-,-,-
CC(=O)Nc1ccc(S(=O)(=O)Nc2ncccn2)cc1,-,-,-,-,-
Nc1ccc2nc(-c3ccccn3)[nH]c2c1,20µM,-,-,-,-
COc1cc(C2OC(=O)c3ccccc3S2)cc(OC)c1OC (stereo unspecified),-,-,-,-,-
Cc1cccn2c1nc(=S)n2C(=O)c1ccco1,10µM,-,-,-,-
O=C1C2C(C(=O)N1/N=C/c1ccc(N3CCCCC3)o1)C1C=CC2C12CC2 (stereo unspecified),-,?,-,25µM,-
O=C1c2ccccc2C(=O)C1c1nccc2ccccc12,-,-,-,-,-
SMILES,LmPK inh,Giardia FBPA inh,SARS PLP yeast,TbPYK inhibitor,RE007 growth inh
COc1ccc(NC(=O)C2=C(C)Nc3nc(CCCO)nn3C2c2ccc(O)cc2)cc1 (stereo unspecified),.,.,.,-,.
CCc1nn(Cc2ccc(Cl)cc2)c(=O)c2cc3cc(C)ccc3n12,.,.,.,-,.
N#CC1(NC(=O)COC(=O)c2ccccc2[N+](=O)[O-])CCCCC1,.,.,-,-,-
O=C(O)c1ccc(S(=O)(=O)N[C@H](Cc2ccc(C(F)(F)F)cc2)C(=O)O)cc1,.,-,2.8µM,.,.
CCN1CCOC(CC(=O)Nc2ccc([N+](=O)[O-])cc2)C1=O (stereo unspecified),-,-,-,-,44.7µM
O=C(Cn1ncc2c3ccccc3n(Cc3ccc(Cl)cc3)c2c1=O)N1CCCCCC1,.,.,.,-,.
O=C1C2C3C=CC(CC3)C2C(=O)N1/N=C/c1ccccc1O (stereo unspecified),-,-,5.6µM,-,-
COc1cccc(CNC(=O)CSc2c3c(nc4ccc(Cl)cc24)CCCC3)c1OC,.,.,.,-,.
Cc1ccc(CNC(=O)CCn2cnc3ccccc3c2=O)cc1,.,.,.,-,.
Oc1ccc(/C=C/c2ccc3ccccc3n2)cc1,7.08µM,-,-,?,?
CCc1ccc(NC(=O)CN2C(=O)C(c3ccc(C)cc3)=NC23CCCCC3)cc1,.,.,.,-,.
CC(C)Cn1c(-c2csc3ccccc23)n[nH]c1=S,14µM,-,-,?,-
Cc1cccc(-n2ncc(C(=O)N3CCN(Cc4ccccc4)CC3)c2C2CCN(C(=O)OC(C)(C)C)CC2)c1,.,.,.,-[15.4 µM],.
CC(=O)OCC(=O)[C@@]1(O)[C@H](C)C[C@H]2C3C[C@H](F)C4=CC(=O)C=CC4(C)C3[C@@H](O)CC21C (stereo partly specified),.,.,.,-,.
N#CC1(NC(=O)COC(=O)c2cc(O)c3ccccc3c2O)CCCCC1,.,.,-,28µM,?
CCOc1ccccc1NC(=O)CN1C(=O)COc2ccc(S(=O)(=O)N3CCCCC3)cc21,.,.,.,-,.
O=C(Nc1ccc(S(=O)(=O)Nc2ncccn2)cc1)C(F)(F)F,-,?,5.01µM,-,-
O=C1c2ccccc2-c2nnc(-c3ccc(O)cc3)cc21,8.91µM,-,-,-,-
NCCNCCN,.,17.7µM,.,?,.
COc1ccc(/C=C2\CN(Cc3ccccc3)C/C(=C\c3ccc(OC)cc3OC)C2=O)c(OC)c1,-,-,-,-,-
COc1ccc(Cl)cc1N(C)C(=O)Cc1noc2ccc(C)cc12,.,.,.,-,.
O=C(COC(=O)CCC(=O)c1ccc(F)cc1)Nc1ccccc1,-,-,-,-,-
NC(N)=NCCCC(N)C(=O)O (stereo unspecified),.,.,.,-,.
Cc1oc(=O)c(NC(=O)c2ccc(Cl)cc2)cc1C(=O)c1ccccc1,-,-,-,?,28.2µM
CC(C)CC(=O)N1CCN(Cc2ccc(Br)cc2)CC1,-,?,?,-,-
SMILES,LmPK inh,Giardia FBPA inh,SARS PLP yeast,TbPYK inhibitor,RE007 growth inh
CC1=C(C(=O)N2CCCCC2)C2(CCC(C)CC2)OC1=O (stereo unspecified),-,-,-,-,-
CCOC(=O)CNC(=O)O[C@@H]1C(=O)c2cc(Br)ccc2O[C@H]1c1ccc2c(c1)OCO2,.,-,.,.,.
CN1c2ccsc2/C(=N/NC(=O)c2c(F)cccc2F)CS1(=O)=O,-,-,-,-,-
C=CCOc1cc(Cl)ccc1C(=O)NCCN(CC)CC,.,.,.,-,.
S=c1[nH]nc(-c2ccc(Cl)cc2Cl)n1-c1ccc2c(c1)OCCO2,?,-,-,6.31µM,-
Cc1oc(=O)c(NC(=O)c2ccccc2)cc1C(=O)c1ccccc1,-,-,-,-,20µM
CCCCOc1ccc(-c2cc3c(=O)n(CC(=O)Nc4ccc(Cl)cc4Cl)ccn3n2)cc1,.,.,.,-,.
Cc1nc2ccccc2c2nc3ccccc3n12,-,-,-,-,?
COc1ccc(-c2cn3nc4c(nc3n2)CCCC4)cc1,15.8µM,-,-,-,-
COc1cc(CNc2ncc(-c3ccc(Br)cc3)n2C)cc(OC)c1OC,-,?,-,-,-
COc1cccc(Nc2nc3c(S(=O)(=O)c4cc(C)ccc4C)nnn3c3ccsc23)c1,.,.,.,-,.
COc1ccc(NC(=O)C(C)N(C)Cc2ccc3ccccc3c2)cc1 (stereo unspecified),-,-,-,-,-
COc1cc(-c2n[nH]c(=S)n2-c2cccc(C(F)(F)F)c2)cc(OC)c1OC,?,-,-,?,-
CCn1c(-c2csc3ccccc23)n[nH]c1=S,10µM,-,-,?,-
S=c1[nH]nc(Cc2ccc(Cl)cc2)n1-c1ccc2c(c1)OCCO2,?,-,-,2.82µM,-
CCC(NC(C)C)C(O)c1ccc(O)c(O)c1 (stereo unspecified),-,2.8µM,-,-,-[18.4 µM]
O=C(N/N=C/c1ccccc1)c1[nH]ncc1Br,12.6µM,-,-,?,-
N/C(=N\OC(=O)/C=C/c1ccccc1)c1ccccc1,14.1µM,-,-,-,-
